These results are taken from ChEMBL document CHEMBL3988442, “University of Dundee, Small-Polar-MMV Screening Library” (2021).

For some of these results: Potency and affinity values are given separately.

Common to all, as to design: scale not given: direction of the effect not stated beside the values
Assay [1] addresses Protein translocase subunit SecA (Escherichia coli (strain K12)) (UniProt P10408). In words: Assay to Identify E. coli SecA ATPase Inhibitors. The following applies: 30 µM. The format is functional.
Assay [2] has as its target T1, Ubiquitin-activating enzyme e1, putative (Leishmania donovani (strain BPK282A1)) (UniProt E9BSI1).
T1 sequence (whole entry): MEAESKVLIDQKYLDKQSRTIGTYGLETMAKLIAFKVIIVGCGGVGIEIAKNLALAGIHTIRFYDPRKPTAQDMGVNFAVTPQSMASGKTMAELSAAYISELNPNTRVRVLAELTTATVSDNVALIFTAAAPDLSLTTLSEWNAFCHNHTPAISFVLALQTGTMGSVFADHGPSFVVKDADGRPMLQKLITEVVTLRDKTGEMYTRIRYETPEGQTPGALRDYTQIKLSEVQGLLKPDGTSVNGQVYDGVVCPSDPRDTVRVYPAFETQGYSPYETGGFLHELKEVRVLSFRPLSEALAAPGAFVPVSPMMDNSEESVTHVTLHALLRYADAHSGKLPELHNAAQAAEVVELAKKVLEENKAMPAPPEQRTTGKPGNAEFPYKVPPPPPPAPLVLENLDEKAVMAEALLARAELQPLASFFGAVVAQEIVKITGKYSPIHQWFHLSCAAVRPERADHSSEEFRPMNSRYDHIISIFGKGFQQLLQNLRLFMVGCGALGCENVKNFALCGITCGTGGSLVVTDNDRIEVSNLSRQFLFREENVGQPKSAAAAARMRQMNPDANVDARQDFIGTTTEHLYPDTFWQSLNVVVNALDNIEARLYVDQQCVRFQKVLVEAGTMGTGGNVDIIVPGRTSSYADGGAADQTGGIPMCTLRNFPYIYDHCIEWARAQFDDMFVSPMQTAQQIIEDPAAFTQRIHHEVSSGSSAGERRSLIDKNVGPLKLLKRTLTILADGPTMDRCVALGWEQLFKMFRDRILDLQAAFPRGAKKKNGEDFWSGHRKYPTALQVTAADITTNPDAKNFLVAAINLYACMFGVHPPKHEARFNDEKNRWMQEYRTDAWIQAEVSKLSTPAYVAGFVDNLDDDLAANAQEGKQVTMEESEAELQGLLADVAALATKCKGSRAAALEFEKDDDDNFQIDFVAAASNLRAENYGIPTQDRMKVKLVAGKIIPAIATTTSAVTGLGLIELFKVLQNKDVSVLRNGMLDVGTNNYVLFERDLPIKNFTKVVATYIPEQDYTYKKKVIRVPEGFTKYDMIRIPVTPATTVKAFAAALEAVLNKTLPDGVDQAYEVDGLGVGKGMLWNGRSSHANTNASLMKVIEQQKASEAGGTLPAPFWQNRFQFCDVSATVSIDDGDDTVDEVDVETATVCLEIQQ
The assay is described as follows: Leishmania donovani Ubiquitin Activating Enzyme (LdE1). Format: functional. The following applies: 30 µM.

Assay [3] deals with AMP-activated protein kinase, AMPK (Homo sapiens) (UniProt P54646+O43741+P54619+Q9UGJ0+Q9Y478+Q13131+Q9UGI9). In words: AMP-dependent Kinase enzyme assay. An in vitro enzyme assay that detects ADP turnover that is directly proportional to AMPK activity. This uses naive AMPK that is activated during the assay with MK-8722. The format is functional. Particulars: 30 µM.
The target in assay [4] is Sialic acid-binding Ig-like lectin 9 (Homo sapiens) (UniProt Q9Y336). In words: Hs-Siglec9 ALPHAscreen SOP 20170721. The following applies: 10 µM.
Chain of Sialic acid-binding Ig-like lectin 9 (Homo sapiens) (Q9Y336 whole entry): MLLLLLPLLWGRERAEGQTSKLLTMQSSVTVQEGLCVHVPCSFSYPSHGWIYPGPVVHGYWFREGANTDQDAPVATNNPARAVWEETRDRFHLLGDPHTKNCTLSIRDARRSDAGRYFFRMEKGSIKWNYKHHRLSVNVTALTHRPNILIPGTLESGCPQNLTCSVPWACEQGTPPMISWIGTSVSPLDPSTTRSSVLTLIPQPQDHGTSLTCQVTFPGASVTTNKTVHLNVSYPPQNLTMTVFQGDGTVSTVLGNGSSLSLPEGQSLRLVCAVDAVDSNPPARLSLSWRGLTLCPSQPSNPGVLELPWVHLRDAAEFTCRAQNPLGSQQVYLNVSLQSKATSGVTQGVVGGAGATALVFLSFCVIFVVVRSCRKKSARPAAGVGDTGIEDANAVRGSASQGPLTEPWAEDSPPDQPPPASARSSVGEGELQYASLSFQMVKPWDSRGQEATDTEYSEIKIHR
A further assay has as its system Trypanosoma cruzi. In words: Trypanosoma cruzi phosphomannomutase and mannose-1-phosphate guanylyltransferase assay. The format is functional. Particulars: 10 µM.
The target of assay [5] is T2, Arginase-2, mitochondrial (Homo sapiens) (UniProt P78540).
T2 sequence (whole entry): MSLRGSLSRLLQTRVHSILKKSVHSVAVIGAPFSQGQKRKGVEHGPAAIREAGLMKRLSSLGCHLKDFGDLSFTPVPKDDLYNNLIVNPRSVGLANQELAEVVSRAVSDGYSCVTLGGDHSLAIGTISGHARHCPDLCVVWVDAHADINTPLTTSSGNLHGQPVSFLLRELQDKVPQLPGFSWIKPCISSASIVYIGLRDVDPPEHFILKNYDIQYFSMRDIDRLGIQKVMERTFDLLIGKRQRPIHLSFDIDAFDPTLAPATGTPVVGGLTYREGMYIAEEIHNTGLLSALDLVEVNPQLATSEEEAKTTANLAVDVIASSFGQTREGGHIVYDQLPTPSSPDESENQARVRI
The assay is described as follows: in vitro enzyme assay to detect the production of urea directly proportional to the activity of Arginase II. Also: in the data most compounds retested in dose-response had high values. The format is functional. Particulars: 33.3 µM.

Assay [6] has as its target T3, Proteasome subunit beta (Trypanosoma cruzi) (UniProt O96673).
T3 sequence (whole entry): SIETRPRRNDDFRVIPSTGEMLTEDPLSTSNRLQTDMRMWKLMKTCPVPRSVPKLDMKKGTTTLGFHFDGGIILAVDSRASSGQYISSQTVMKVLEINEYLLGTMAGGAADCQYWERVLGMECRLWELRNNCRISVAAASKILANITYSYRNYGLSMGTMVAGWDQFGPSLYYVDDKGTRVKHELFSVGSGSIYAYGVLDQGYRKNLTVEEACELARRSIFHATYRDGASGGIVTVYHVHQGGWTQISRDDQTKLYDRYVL
In words: Trypanosoma cruzi proteasome chymotrypsin-like activity (TcProtChymo) assay. Also: in the data most compounds retested in dose-response had high values. The format is functional. Particulars: 9.37 µM.

The species named for another assay is Homo sapiens. The assay is described as follows: To identify inhibition of the IFN signalling (Jak-Stat) pathway via expression of an eGFP reporter gene under the control of an IFN-stimulated response element (ISRE) containing MxA promoter. Format: functional. Particulars: 30 µM. Background: Reporter assays use an easily measured gene product as a stand-in for the process of interest.

In assay [7] the target is T4, Tyrosyl-tRNA synthetase, putative (Trypanosoma cruzi (strain CL Brener)) (UniProt Q4DSP6).
T4 sequence (whole entry): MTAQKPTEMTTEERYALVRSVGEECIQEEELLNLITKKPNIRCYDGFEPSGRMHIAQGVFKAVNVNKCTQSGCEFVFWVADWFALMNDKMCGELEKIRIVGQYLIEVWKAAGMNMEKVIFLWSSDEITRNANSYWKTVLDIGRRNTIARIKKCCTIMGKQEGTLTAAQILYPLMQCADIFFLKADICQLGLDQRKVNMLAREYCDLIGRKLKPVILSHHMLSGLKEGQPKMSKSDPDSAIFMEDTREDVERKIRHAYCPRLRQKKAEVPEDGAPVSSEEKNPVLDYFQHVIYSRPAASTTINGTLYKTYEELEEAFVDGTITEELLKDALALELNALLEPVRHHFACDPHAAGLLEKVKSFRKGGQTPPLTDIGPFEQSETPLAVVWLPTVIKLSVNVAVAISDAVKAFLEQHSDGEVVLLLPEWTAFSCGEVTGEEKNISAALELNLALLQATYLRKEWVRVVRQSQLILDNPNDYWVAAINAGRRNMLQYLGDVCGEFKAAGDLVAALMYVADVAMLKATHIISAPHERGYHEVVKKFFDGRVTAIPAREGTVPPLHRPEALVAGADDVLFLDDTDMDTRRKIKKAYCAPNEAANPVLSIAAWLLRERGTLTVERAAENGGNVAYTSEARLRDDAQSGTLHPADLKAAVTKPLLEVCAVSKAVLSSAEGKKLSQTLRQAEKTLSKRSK
In words: Trypanosoma cruzi tyrosyl tRNA synthetase (TcYRS) _High Tyrosine SOP. Also: in the data most compounds retested in dose-response had high values. The format is functional. The following applies: 30 µM.

The target of assay [8] is T4, Tyrosyl-tRNA synthetase, putative (Trypanosoma cruzi (strain CL Brener)). In words: Trypanosoma cruzi tyrosyl tRNA synthetase (TcYRS) SOP. The format is functional. Particulars: 30 µM.
In assay [9] the target is Chromo domain-containing protein 1 (Saccharomyces cerevisiae (strain ATCC 204508 / S288c) (Baker's yeast)) (UniProt P32657). In words: ScCHD-1 Enzyme Inhibition Assay. Also: in the data most compounds retested in dose-response had high values. The following applies: 30 µM. Format: functional.
Chain of Chromo domain-containing protein 1 (Saccharomyces cerevisiae (strain ATCC 204508 / S288c) (Baker's yeast)) (P32657 whole entry, the tested form may be a part): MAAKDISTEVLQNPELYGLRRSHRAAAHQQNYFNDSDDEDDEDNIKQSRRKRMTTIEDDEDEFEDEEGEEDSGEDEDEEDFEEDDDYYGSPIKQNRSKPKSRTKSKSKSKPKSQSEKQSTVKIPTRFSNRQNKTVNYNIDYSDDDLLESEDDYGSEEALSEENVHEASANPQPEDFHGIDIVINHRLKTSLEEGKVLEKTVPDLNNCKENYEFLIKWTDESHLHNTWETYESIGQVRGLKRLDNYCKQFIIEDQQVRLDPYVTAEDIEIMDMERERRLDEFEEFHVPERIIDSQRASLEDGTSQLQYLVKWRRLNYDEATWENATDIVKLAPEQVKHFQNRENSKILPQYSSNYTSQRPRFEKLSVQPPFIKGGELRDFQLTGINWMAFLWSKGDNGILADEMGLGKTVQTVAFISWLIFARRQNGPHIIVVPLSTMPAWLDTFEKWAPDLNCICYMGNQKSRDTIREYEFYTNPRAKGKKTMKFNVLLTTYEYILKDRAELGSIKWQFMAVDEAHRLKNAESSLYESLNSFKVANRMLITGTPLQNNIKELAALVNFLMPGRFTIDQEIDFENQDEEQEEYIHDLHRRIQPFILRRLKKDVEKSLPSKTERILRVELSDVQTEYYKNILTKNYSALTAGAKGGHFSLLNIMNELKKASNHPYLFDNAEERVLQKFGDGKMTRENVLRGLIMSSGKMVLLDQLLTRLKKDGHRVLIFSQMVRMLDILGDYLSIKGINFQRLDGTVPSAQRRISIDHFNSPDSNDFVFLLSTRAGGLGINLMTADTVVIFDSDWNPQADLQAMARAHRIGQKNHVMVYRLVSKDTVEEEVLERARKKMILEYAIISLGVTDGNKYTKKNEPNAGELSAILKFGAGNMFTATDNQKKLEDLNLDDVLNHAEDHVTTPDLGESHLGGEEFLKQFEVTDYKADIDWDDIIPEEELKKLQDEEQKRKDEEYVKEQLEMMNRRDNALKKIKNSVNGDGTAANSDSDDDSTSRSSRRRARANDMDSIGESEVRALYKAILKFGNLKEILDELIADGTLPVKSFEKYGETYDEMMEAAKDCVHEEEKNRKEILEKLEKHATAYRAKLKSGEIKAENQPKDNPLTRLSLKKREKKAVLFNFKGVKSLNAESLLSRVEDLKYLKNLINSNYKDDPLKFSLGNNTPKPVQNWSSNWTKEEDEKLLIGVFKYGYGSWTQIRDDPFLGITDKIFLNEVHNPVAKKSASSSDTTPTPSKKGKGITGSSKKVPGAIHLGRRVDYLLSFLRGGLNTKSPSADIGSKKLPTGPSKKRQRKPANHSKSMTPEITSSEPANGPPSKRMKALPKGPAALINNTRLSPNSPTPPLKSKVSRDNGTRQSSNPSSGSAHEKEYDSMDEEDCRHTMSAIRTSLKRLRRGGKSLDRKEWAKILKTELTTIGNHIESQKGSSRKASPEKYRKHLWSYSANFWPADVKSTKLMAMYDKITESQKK

Chain of Protein translocase subunit SecA (Escherichia coli (strain K12)) (P10408 whole entry): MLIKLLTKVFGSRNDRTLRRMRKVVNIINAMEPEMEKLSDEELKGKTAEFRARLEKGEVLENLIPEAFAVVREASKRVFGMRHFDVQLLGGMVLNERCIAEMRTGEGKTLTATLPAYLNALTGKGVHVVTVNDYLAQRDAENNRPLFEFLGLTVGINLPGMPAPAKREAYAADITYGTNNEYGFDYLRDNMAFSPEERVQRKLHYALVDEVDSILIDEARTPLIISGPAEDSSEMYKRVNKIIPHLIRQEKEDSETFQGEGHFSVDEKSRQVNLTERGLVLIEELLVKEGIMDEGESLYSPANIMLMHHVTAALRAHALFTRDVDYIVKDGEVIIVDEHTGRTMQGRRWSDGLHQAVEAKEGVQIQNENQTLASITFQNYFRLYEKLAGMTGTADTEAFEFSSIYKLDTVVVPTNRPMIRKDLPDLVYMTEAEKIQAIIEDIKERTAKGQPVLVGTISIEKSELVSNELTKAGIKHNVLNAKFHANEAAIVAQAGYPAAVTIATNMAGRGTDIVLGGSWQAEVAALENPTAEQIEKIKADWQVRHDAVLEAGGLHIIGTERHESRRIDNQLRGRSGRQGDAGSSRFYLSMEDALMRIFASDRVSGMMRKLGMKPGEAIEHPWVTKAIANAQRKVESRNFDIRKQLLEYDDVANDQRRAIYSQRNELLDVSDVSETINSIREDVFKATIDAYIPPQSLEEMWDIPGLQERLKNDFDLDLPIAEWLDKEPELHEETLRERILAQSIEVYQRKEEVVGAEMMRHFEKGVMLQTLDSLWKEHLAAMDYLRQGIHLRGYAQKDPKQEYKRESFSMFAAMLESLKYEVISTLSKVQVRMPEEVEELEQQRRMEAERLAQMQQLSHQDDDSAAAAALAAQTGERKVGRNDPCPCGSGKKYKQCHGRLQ

On to `c1ccc(OCCN2CCCC(c3noc(C4CC4)n3)C2)cc1` (stereo not drawn), for which the Percent Effect in assay [1] is -8.89%; in [2], 0%; in assay [3], 3.25%; in [4], -3.02%; in the assay on Trypanosoma cruzi, -3.02%; in assay [5], -1.56%. In addition, the Percent Effect is 10.1% in assay [6]; 6.37% in the assay filed under Homo sapiens; -4.92% in assay [7]; 1.24% in assay [8]; -2.68% in [9].

`COc1c(C)cnc(CN2CCC(C(=O)N(C)C)CC2)c1C`: the Percent Effect was -5.69% in assay [1]; 5.2% in assay [2]; 0.364% in assay [3]; 10.3% in assay [4]; 2.81% in the assay on Trypanosoma cruzi; 1.42% in assay [5]. Also, the Percent Effect in [6] was 9.46%; in the assay filed under Homo sapiens, -0.558%; in [7] it was 1.94%; in [8], 7.32%; in assay [9] it was -6.93%.

For `Cc1oc(C)c(C(=O)NCc2ccccc2S(=O)(=O)N(C)C)c1C`, the Percent Effect in assay [1] is -1.39%; in assay [2] it was 10.5%; in assay [3], 8.5%; in assay [4] it was 1.67%; in the assay on Trypanosoma cruzi, -3.01%; in [5] it was -3.83%. The Percent Effect in [6] is 8.19%; in the assay listed under Homo sapiens, 2.68%; in assay [7], 1.47%; in assay [8], 7.32%; in [9], -5.82%.

For `Cc1ccc2c(c1)CN(C(=O)c1ccccc1F)C(CN(C)C)CO2` (stereo not drawn), the Percent Effect in assay [1] is -0.708%; in [2] it was 12.2%; in [3], 14.3%; in assay [4] it was -7.4%; in the assay on Trypanosoma cruzi, -5.73%; in assay [5], -4.41%. Moreover, the Percent Effect in assay [6] was 11.7%; in the assay filed under Homo sapiens it was 0.0165%; in assay [7], 1.07%; in assay [8], 3.9%; in assay [9], -10%.

As for `Cn1c(CNc2c(F)cccc2-n2cccn2)cc(=O)n(C)c1=O`, the Percent Effect in assay [1] is -1.07%; in [2] it was 6.94%; in assay [3] it was -4.86%; in [4] it was 3.69%; with Trypanosoma cruzi it was 1.46%; in assay [5], 20.8%. Further, the Percent Effect is 6.14% in assay [6]; 5.47% in the assay filed under Homo sapiens; 5.26% in assay [7]; 10.3% in [8]; -0.228% in assay [9].

Turning to `CC(C)C(NC(=O)NCCNc1ccccn1)c1cccs1` (stereo not drawn), the Percent Effect was -6.06% in assay [1]; 18.2% in [2]; -14.7% in assay [3]; 6.36% in [4]; -0.187% in the assay with Trypanosoma cruzi; 4.98% in assay [5]. The Percent Effect was 10.8% in assay [6]; 8.29% in the assay listed under Homo sapiens; 9.71% in assay [7]; 26.8% in assay [8]; -7.99% in assay [9].

Consider `O=C1CCC2(CCCN(c3ncc(F)cn3)CC2)N1CC1CC1` (stereo not drawn), for which the Percent Effect in assay [1] was -4%; in assay [2], 7.79%; in assay [3], 3.94%; in assay [4] it was 5.12%; in the assay with Trypanosoma cruzi, 1.08%; in [5], 5.81%. Further, the Percent Effect is 12.7% in assay [6]; 14.5% in the assay filed under Homo sapiens; 6.35% in [7]; 16.7% in assay [8]; -4.57% in [9].

`CCNC(=O)[C@@H]1C[C@@H](NC(=O)Cc2ccccn2)CN1CCCSC`: the Percent Effect was -5.92% in [1]; 0% in assay [2]; 1.44% in assay [3]; -0.868% in [4]; -4.37% with Trypanosoma cruzi; -1.2% in assay [5]. Besides, the Percent Effect in assay [6] is 6.42%; in the assay filed under Homo sapiens, 5.01%; in assay [7], 0%; in assay [8], -3.7%; in assay [9], 0.131%.
